TIM10 inh = growth inhibitors of TIM10 yeast strain; S. cerevisiae TIM10 strain growth, BacTiter-Glo luminescence, 24 h; inhibition, % at 10 µM; hit rate 1.4% among 330,000;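 active = inhibition of 40% or more at the single tested concentration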;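 also: wild-type TIM10 isogenic control strain grown at permissive 25 °C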
tim23-1 inh = inhibits growth of tim23-1 mutant yeast | S. cerevisiae tim23-1 growth, BacTiter-Glo luminescence, 24 h | inhibition, % at 20 µM | hit rate 1.3% among 330,000 | AID 463212;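 active = growth inhibition of the mutant yeast at or above 50%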;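 also: temperature-sensitive mutant grown at 25 °C; plate controls were DMSO-treated mutant yeast for no effect and medium wells lacking yeast for full effect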
tim10-1 inh = growth inhibitors of tim10-1 mutant yeast; S. cerevisiae tim10-1 ts strain growth, BacTiter-Glo, 24 h; hit rate 2.2% among 330,000; inhibition, % at 20 µM;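 active = inhibition of at least 40%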;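 also: mutant grown at 25 °C; 0% = DMSO wells with yeast and 100% = wells holding no yeast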
NALP1 inh = blocks the NALP1 inflammasome reconstituted in yeast; S. cerevisiae NALP1/ASC/caspase-1 growth, X-gal OD620, 72 h; inhibition, % at 10 µM; hit rate 0.61% among 280,000; AID 2071; in the data active = inhibition mostly above about 24%, no sharp cut-off; inactive = mostly below about 32%
PfHsp90 set2 = growth inhibition of yeast expressing Plasmodium Hsp90; S. cerevisiae expressing PfHsp90, BacTiter-Glo ATP, 48 h; yeast lacking PDR1 and PDR3 efflux regulators; inhibition, % at 9.4 µM; hit rate 0.32% among 310,000; AID 504621;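 active = every replicate shows inhibition above about 80%, whatever the replicate mean, limit read from the data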;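 also: 0% = DMSO neutral controls and 100% = 20 µM radicicol positive controls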
NALP3 yeast inh = blocks the NALP3 inflammasome reconstituted in yeast. hit rate 0.39% among 330,000. inhibition, % at 10 µM. Yeast reconstituted NLRP3/ASC/caspase-1, beta-gal luminescence, 24 h. AID 2825;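 active = inhibition of 50% or more; inactive = inhibition below 50%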;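 also: plate controls were induced DMSO wells for no effect and uninduced yeast grown without galactose for full effect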
* marks the source's active call; other numbers are inactive results. Most compounds without a hit are left out; they make up all but 4.2% or so of the library.

How did O=C(CN1C(=O)NC2(CCCC2)C1=O)OCc1ccc(Cl)cc1Cl do in these assays?
TIM10 inh: -3; tim23-1 inh: 11; tim10-1 inh: -7; NALP3 yeast inh: 7

Results for COc1ccc(/C(C)=N/NC(=O)c2nnn(-c3nonc3N)c2CN(C)c2ccccc2)cc1 ?
TIM10 inh: 2; tim23-1 inh: 8; tim10-1 inh: 26; NALP1 inh: 28; PfHsp90 set2: 8; NALP3 yeast inh: 15

Results for S=C1NC2=C(CCC/C2=C\c2ccc(Cl)cc2)C(c2ccc(Cl)cc2)N1 (stereo not given) ?
TIM10 inh: 22; tim23-1 inh: 13; tim10-1 inh: 35; NALP1 inh: 40*; PfHsp90 set2: -16; NALP3 yeast inh: 12

What do the screens show for `S=c1sc2c(N3CCOCC3)ncnc2n1-c1ccccc1`?
TIM10 inh: -4; tim23-1 inh: 6; tim10-1 inh: 5; NALP1 inh: 39*; PfHsp90 set2: 8; NALP3 yeast inh: 9

How did O=C(CCl)Nc1ncc(S(=O)(=O)c2ccc([N+](=O)[O-])cc2)s1 do in these assays?
TIM10 inh: 5; tim23-1 inh: 32; tim10-1 inh: 16; PfHsp90 set2: -28; NALP3 yeast inh: 5

How did Cc1nc2c3cc(F)ccc3n(CCN3CCCCC3)c2s1 do in these assays?
TIM10 inh: 18; tim23-1 inh: 9; tim10-1 inh: 17; NALP1 inh: 3; NALP3 yeast inh: -12

How did N=c1sccn1CC(=O)Nc1ccccc1Oc1ccccc1 do in these assays?
TIM10 inh: 0; tim23-1 inh: 20; tim10-1 inh: 20; NALP1 inh: 38*; PfHsp90 set2: 3; NALP3 yeast inh: 18

Results for CNNC(=S)Nc1cccc(C(F)(F)F)c1 ?
TIM10 inh: 2; tim23-1 inh: 5; tim10-1 inh: -6; NALP1 inh: 0; NALP3 yeast inh: 8

Results for O=C(/C=C/c1cccs1)c1ccc([N+](=O)[O-])cc1 ?
TIM10 inh: 6; tim23-1 inh: 31; tim10-1 inh: 17; NALP1 inh: 43*; PfHsp90 set2: 9; NALP3 yeast inh: 8

Results for CCN(CC)c1ccc(NC(=O)COC(=O)c2cccs2)cc1 ?
TIM10 inh: -12; tim23-1 inh: 3; tim10-1 inh: -2; NALP1 inh: 36*; PfHsp90 set2: -21; NALP3 yeast inh: 46

How did O=C(O)c1ccc(-c2nnc(-c3ccccc3)o2)cc1 do in these assays?
TIM10 inh: 15; tim23-1 inh: 15; tim10-1 inh: 10; NALP1 inh: -12; PfHsp90 set2: 39; NALP3 yeast inh: -2

Results for Cc1nnc(SCC(=O)Nc2cc(S(C)(=O)=O)ccc2Cl)n1Cc1ccccc1 ?
TIM10 inh: -15; tim23-1 inh: 1; tim10-1 inh: -13; NALP1 inh: -1; PfHsp90 set2: -7; NALP3 yeast inh: 4

What do the screens show for `Oc1ccc(C2=NN(c3ccccc3)C(c3ccc(F)cc3)C2)cc1` (stereo not given)?
TIM10 inh: 12; tim23-1 inh: 26; tim10-1 inh: -4; NALP1 inh: -8; PfHsp90 set2: 120*; NALP3 yeast inh: 9

What do the screens show for `Clc1nssc1=Nc1ccc(Br)cc1`?
NALP1 inh: 9; PfHsp90 set2: 105*

How did CCOc1ccc(C(=O)C(CCC(CN(C)C)C(=O)c2ccc(OCC)cc2)CN(C)C)cc1 (stereo not given) do in these assays?
NALP1 inh: 48*; PfHsp90 set2: 19

How did CN(C)CCCN(Cc1ccccc1)C(=S)Nc1ccc(F)c(Cl)c1 do in these assays?
TIM10 inh: -4; tim23-1 inh: -3; tim10-1 inh: 10; NALP1 inh: 33*; PfHsp90 set2: 18; NALP3 yeast inh: 10

What do the screens show for `O=C(COc1ccccc1Cl)Nc1ccc2oc(=O)ccc2c1`?
TIM10 inh: -12; tim23-1 inh: -18; tim10-1 inh: -10; NALP1 inh: -7; PfHsp90 set2: 30; NALP3 yeast inh: 20

Results for CC(=O)c1ccc(OC(=O)C2CSC3(C)CCC(=O)N23)cc1 (stereo not given) ?
TIM10 inh: 6; tim23-1 inh: -7; tim10-1 inh: 10; PfHsp90 set2: -5; NALP3 yeast inh: 2

How did Cn1c(=O)[nH]c(=O)c2c1nc(N1CCCC1)n2CCCSc1nnnn1-c1ccccc1 do in these assays?
TIM10 inh: -2; tim23-1 inh: 18; tim10-1 inh: 14; NALP1 inh: 17; PfHsp90 set2: -6; NALP3 yeast inh: 6

What do the screens show for `Cc1ccc2nc(-c3ccncc3)c(NC3CCCC3)n2c1`?
TIM10 inh: -2; tim23-1 inh: 25; tim10-1 inh: 8; NALP1 inh: 5; PfHsp90 set2: -24; NALP3 yeast inh: 7

How did CCOC(=O)C1OC1(c1ccccc1)c1ccccc1 (stereo not given) do in these assays?
PfHsp90 set2: -16

Results for CCCOC(=O)c1c(NC(=O)CSc2nc(-c3ccco3)cc(C(F)(F)F)n2)sc(C(=O)OC)c1C ?
TIM10 inh: 9; tim23-1 inh: 13; tim10-1 inh: 8; NALP1 inh: 41*; PfHsp90 set2: -19; NALP3 yeast inh: 16

Results for CN(C)CC(CCC(CN(C)C)C(=O)c1ccccc1)C(=O)c1ccccc1 (stereo not given) ?
NALP1 inh: 26*; PfHsp90 set2: 15

How did Clc1ccc2[nH]c3c(c2c1)CCc1cn[nH]c1-3 do in these assays?
TIM10 inh: 28; tim23-1 inh: 21; tim10-1 inh: 0; NALP1 inh: 0; PfHsp90 set2: 110*; NALP3 yeast inh: 12

Results for CCCc1nc(SCC(=O)c2ccc(F)cc2)c2ccccc2n1 ?
TIM10 inh: -32; tim23-1 inh: 11; tim10-1 inh: -14; NALP1 inh: 5; PfHsp90 set2: -18; NALP3 yeast inh: 8

What do the screens show for `CC1=C(C)/C(=N\OS(=O)(=O)c2ccc(C)cc2)C=CC1=O`?
NALP1 inh: 82; PfHsp90 set2: 110*

What do the screens show for `Cc1ccc(/C=C(\C#N)C(=O)NCCN2CCOCC2)cc1`?
TIM10 inh: -1; tim23-1 inh: 21; tim10-1 inh: 1; NALP1 inh: 21*; PfHsp90 set2: 5; NALP3 yeast inh: 17

Results for Cc1ccc(S(=O)(=O)n2nc(C)cc2C)cc1 ?
TIM10 inh: 1; tim23-1 inh: 3; tim10-1 inh: 18; NALP1 inh: 6; PfHsp90 set2: -34; NALP3 yeast inh: 0

How did Cc1cccc(NS(=O)(=O)c2ccc(C)c(C(=O)NCC(c3cccs3)N(C)C)c2)c1 (stereo not given) do in these assays?
TIM10 inh: -3; tim23-1 inh: -4; tim10-1 inh: -8; PfHsp90 set2: -1; NALP3 yeast inh: 2
